Each structure is given as a SMILES string. Records with an inconclusive call do not appear. A call without a number means that no potency is given here. Active and inactive are the calls of the source. Calls come from the whole dose curve; as a rule, active = well fitted inhibition curve with a large enough effect; inconclusive = small, poorly fitted or top-dose-only effect; inactive = no such curve, though single readings can be large or run the other way.

This is an account of results in PubChem BioAssay AID652175 (National Center for Advancing Translational Sciences (NCATS), 2013).

The assay can be described thus: qHTS Assay for Lipid Storage Modulators: S3 Assay against Probe and Analogs. As to conditions: Drosophila S3 cells, BODIPY lipid droplet fluorescence, 18-24 h, oleic acid added to induce droplets; series mostly up to 46.1 µM. An excerpt:
Storing lipids as a reservoir for energy or the anabolism of elementary metabolites is a common feature of probably all cells and is conserved from bacteria to humans. The universal cellular lipid storage organelle is the so-called lipid storage droplet (LD). Although ubiquitous, LDs share a simple structure composed of a hydrophobic core that harbors the storage lipids, which is shielded by a droplet-specific phospholipid monolayer to which proteins are attached. The current model of LD biogenesis involves an incorporation of the lipid core into the membrane leaflets of the endoplasmic reticulum (ER) followed by a subsequent budding-like maturation of a LD, which ultimately pinches off. Once released, LD volume can increase by localized lipogenesis or fusion of existing droplets. Storage lipids are re-mobilized enzymatically by lipase activity. Lipase regulation in the adipocyte is heavily studied and involves multiple components including catecholamine signaling, the LD-associated proteins Perilipin and comparative gene identification-58 (CGI-58) and at least two lipases named hormone sensitive lipase (HSL) and adipocyte triglyceride lipase (ATGL). LD regulation outside of the adipocyte is poorly understood and only few components are known. However, there is an urgent need to learn more about ectopic fat depots as mislocalized storage of lipids, for example in the liver or muscle, is an eminent health problem associated with insulin resistance or the metabolic syndrome. We developed a laser-scanning cytometer assay to enable 1,536-well screening and combined the results of the small molecules screen with an RNAi database based on lipid storage. In this assay we tested analogs of the probe against the original qHTS assay, which involved drosophila melanogaster cells (S3), to see if these small molecules could disrupt lipid storage. NIH Molecular Libraries Probe Production Centers Network [MLPCN] NIH Chemical Genomics Center [NCGC] MLPCN Grant: MH085686 Assay Submitter (PI): Mathias Beller, Max-Planck-Institut fur Biophysikalische Chemie
qHTS was performed with embryonic Drosophila S3 cells (Bloomington Drosophila Genomics Resource Center [DGRC]). We dispensed 4 uL of cells at 1.25 x 10^6 cells/mL into LoBase Aurora COC 1,536-well plates (black walled, clear bottom) with a bottle-valve solenoid-based dispenser (Aurora) to obtain 5,000 cells/well. Triacsin C (Sigma-Aldrich T-4540), an inhibitor of long-chain fatty acyl CoA synthetase that blocks synthesis of triglycerides, was used as a positive control for lipid under-storage. A total of 23 nL of compounds dissolved in DMSO at different concentrations were transferred to the assay plates using a Kalypsys pin tool equipped with a 1,536-pin array containing 10-nL slotted pins (FP1S10, 0.457-mm diameter, 50.8 mm long; V&P Scientific). The final DMSO concentration was 0.46%. One microliter of oleic acid at 400 uM (Calbiochem, #4954) was added to induce lipid droplet formation in the cells, and the plates were lidded with stainless steel rubber gasket lined lids containing pinholes. After 18-24 h incubation at 25 0C and 95% humidity, 4 uL of the BODIPY lipid dye 493/503 (1:2000, Molecular Probes) and the Cell Tracker Red CMTPX dye (Life Technologies, # 34552) were added to the wells to stain lipid droplets and enumerate cell number, respectively. Fluorescence was detected by excitation of the fluorophores with a 488-nm laser on an Acumen Explorer (TTP Lab Tech). The total intensity in channel 1 (500-530 nm) reflected lipid droplet accumulation. Cells were detected using channel 3 (575-640 nm) with 5-um width and 100-um depth filters. The ratio of the total intensity in PMT channel 1 over total intensity of channel 3 was also calculated. Percent activity was computed relative to an internal control (100% inhibited lipid droplet deposition due to the presence of 20 uM Triacsin C), which was added to 32 wells/plate.
Background: qHTS replaces the single test concentration by a dilution series.
For the compound `CCOC(=O)C1CCN(C(=O)C(C)(C)NC(=O)Nc2ccc(Cl)cc2Cl)CC1`, the Potency is 1480 nM (active). With `O=C(NC1CCCc2c1cnn2-c1ccc(F)cc1F)c1cccs1` (stereo not given) the figure was 14.8 nM (active); with `CCOc1ccc(CCNC(=O)c2ccc(C3(C(F)(F)F)N=N3)cc2)cc1OCC`, “inactive”. To `O=C(NCCc1ccc2c(c1)OCO2)c1cc2sccc2[nH]1` belongs “inactive”. Take `CCOC(=O)C1CCN(C(=O)C2(NC(=O)Nc3ccccc3Cl)CC2)CC1`: the Potency entry was “inactive”. For the compound `CCOc1ccc(CCNC(=O)c2ccc(N3N=C(C)CC3=O)cc2)cc1OCC`, the Potency entry was “inactive”. To `O=C(O)CCc1ccc(NCc2cccc(Oc3ccccc3)c2)cc1` belongs “inactive”. Take `Cc1cc(SCc2sc(-c3ccc(C(F)(F)F)cc3)nc2C)ccc1OCC(=O)O`: the Potency result was “inactive”. `O=C(NC1CCCc2c1cnn2-c1ccc(F)cc1F)c1ccc(C(=O)c2ccccc2)cc1` (stereo not given): the Potency entry is “inactive”. On to `CCOc1ccc(CCNC(=O)c2ccnn2Cc2cccc(C)c2)cc1OCC`, for which the Potency result was “inactive”.

For the compound `O=C(NC1CCCc2c1cnn2-c1ccc(F)cc1F)c1cnon1` (stereo not given), the Potency entry was “inactive”. Take `CCOc1ccc(CCNC(=O)c2cc3sccc3n2Cc2ccccc2)cc1OCC`: the Potency was 4.2 nM (active). With `CCOc1ccc(CCNC(=O)c2cc3sccc3n2C(C)C)cc1OCC` the figure was 187 nM (active); with `O=C(NC1CCCc2c1cnn2-c1ccc(O)cc1)c1ccccn1` (stereo not given), 1.2 nM (active). With `O=C(Cc1ccccc1)NC1CCCc2c1cnn2-c1ccc(F)cc1F` (stereo not given) the entry was “inactive”; with `Cc1cn(-c2cc(NC(=O)c3ccc(C)c(Nc4nccc(-c5cccnc5)n4)c3)cc(C(F)(F)F)c2)cn1`, “inactive”. On to `CCOc1ccc(CCNC(=O)c2cc3sccc3n2Cc2ccncc2)cc1OCC`, for which the Potency was 132 nM (active). With `COc1cccc(-n2ncc3c2CCCC3NC(=O)c2ccccn2)c1` (stereo not given) the figure was 3.7 nM (active); with `O=C(NCCc1ccc(OCC(F)(F)F)c(OCC(F)(F)F)c1)c1cc2sccc2n1Cc1ccccc1`, 1320 nM (active); with `CCOC(=O)C1CCN(C(=O)C(C)(C)NC(=O)Nc2cccc(OC)c2)CC1`, “inactive”. Regarding `CCOc1ccc(CCNC(=O)C2=C(C)OCCO2)cc1OCC`, the Potency result is “inactive”. In the case of `CCOC(=O)C1CCN(C(=O)C(C)(C)NC(=O)Nc2ccc3ccccc3c2)CC1`, the Potency is 4690 nM (active). For `CCOc1ccc(CCNC(=O)c2cc3sccc3n2CCN2CCOCC2)cc1OCC`, the Potency is 148 nM (active). With `O=C(O)c1cccc(-c2noc(-c3ccccc3F)n2)c1` the entry was “inactive”. To `O=C(Nc1cccc2nn(-c3ccc(F)cc3)cc12)c1ccccn1` belongs “inactive”; to `CCOc1ccc(CCNC(=O)C2(c3ccccc3)CC2)cc1OCC`, “inactive”. With `CCOc1ccc(CCNC(=O)Cc2ccccc2)cc1OCC` the entry was “inactive”; with `CCOc1ccc(CCNC(=O)c2cc3sccc3n2Cc2ccccn2)cc1OCC`, 29.6 nM (active).

As to `Cn1c(=O)n(-c2ccc(C(C)(C)C#N)cc2)c2c3cc(-c4cnc5ccccc5c4)ccc3ncc21`, the Potency was 1180 nM (active). For the compound `CCOc1cc(CCNC(=O)c2cc3sccc3n2Cc2ccccc2)cc(F)c1OCC`, the Potency was 33.2 nM (active). Regarding `O=C(NCCc1ccc2c(c1)OCO2)c1cc2sccc2n1Cc1ccccc1`, the Potency result was “inactive”. To `Cc1cc2c(cc1C1(c3ccc(C(=O)O)cc3)CC1)C(C)(C)CCC2(C)C` belongs “inactive”; to `O=C(NC1CCCc2c1cnn2-c1ccc(F)cc1F)c1ccncc1` (stereo not given), “inactive”. With `C[C@@H](NCCCc1cccc(C(F)(F)F)c1)c1cccc2ccccc12` the entry was “inactive”. To `CC(C)(C)OC(=O)NCCOCCOCCOCCn1ncc2c1CCCC2NC(=O)c1ccccn1` (stereo not given) belongs “inactive”; to `CCOC(=O)C1CCN(C(=O)C2(NC(=O)Nc3ccccc3Cl)CCCCC2)CC1`, 166 nM (active). `CC(C)(NC(=O)Nc1ccccc1Cl)C(=O)N1CCC(C(=O)O)CC1`: the Potency result is “inactive”.

As to `CCOc1ccc(CCNC(=O)C2CCCCC2)cc1OCC`, the Potency entry is “inactive”. For the compound `COc1ccc(-n2ncc3c2CCCC3NC(=O)c2ccccn2)cc1` (stereo not given), the Potency is 1.3 nM (active). Regarding `O=C(NC1CCCc2c1cnn2CCO)c1ccccn1` (stereo not given), the Potency result is “inactive”.
